Five compounds from PubChem BioAssay (NCI) can be followed below.

Molecules are shown by their SMILES. Compounds without any hit were thinned out: in the full panel of roughly 79,000, 15% have a hit. A number with no mark means an inactive call. Active and inactive are the calls of the source. No stated cut-off is given here; in the data, active means growth inhibition above about 70%; inactive means the rest.

Assay [1] can be described thus: NCI Yeast Anticancer Drug Screen. Data for the rad50 strain (AID 155).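 Further: 0% = growth of vehicle-only cultures of the same strain.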 Conditions: S. cerevisiae rad50 strain growth inhibition, hits give high values. The procedure, abridged: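 Vehicle-treated cultures provide the reference for the growth inhibition reported for compound-exposed, repair-deficient yeast.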
Assay [2] is described as follows: NCI Yeast Anticancer Drug Screen. Data for the mec2-1 strain (AID 157). The settings on record: S. cerevisiae mec2-1 strain, hits give high values. The procedure, abridged:
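Test agents were screened against the mec2-1 yeast strain, with defined DNA repair or cell cycle alteration. Growth was scored as inhibition against vehicle-only controls.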

Assay [3] can be described thus: NCI Yeast Anticancer Drug Screen. Data for the sgs1 mgt1 strain (AID 161).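 Further: 0% = growth of cultures given vehicle only.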 Conditions: S. cerevisiae sgs1 mgt1 strain, hits give high values. The procedure, abridged: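 Test agents were incubated with a DNA-repair-mutant yeast strain. Growth was then read and compared against vehicle-treated controls.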
The nature of assay [4]: NCI Yeast Anticancer Drug Screen. Data for the cln2 rad14 strain (AID 165).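 Further: 0% = growth equal to vehicle treated cultures.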 Conditions: S. cerevisiae cln2 rad14 strain, hits give high values. The procedure, abridged: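 Growth of compound-exposed yeast (cln2 rad14 genotype) measured and expressed as inhibition relative to vehicle.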
A short description of assay [5]: NCI Yeast Anticancer Drug Screen. Data for the bub3 strain (AID 167). The settings on record: S. cerevisiae bub3 mutant strain, hits give high values. The procedure, abridged: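 Mutant yeast screening strain plus compound; vehicle-treated cultures serve as the 0% inhibition reference.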
Assay [6] is described as follows: NCI Yeast Anticancer Drug Screen. Data for the mlh1 rad18 strain (AID 175). Conditions: S. cerevisiae mlh1 rad18 strain growth inhibition, hits give high values. The procedure, abridged:
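In this whole-cell yeast screen, a strain with altered DNA damage repair is challenged with compound, and its growth is measured against matched vehicle-treated controls.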

Where [7] appears, read: at 5.0 µM (retest, dose inferred, filed as 0.5).
Where [8] appears, read: at 50.0 µM (retest, dose inferred, filed as 5.0).

Consider `O=P(O)(Oc1ccccc1)Oc1ccccc1.[Ag]`, for which the growth inhibition in assay [1] (setting [7]) was 36%; in assay [1] (setting [8]), 71% (active); in assay [1] (at 50.0 µM), 92.2% (active); in assay [2] (setting [7]), 37%; in assay [2] (setting [8]), 87% (active); in assay [2] (at 50.0 µM), 94% (active). Also, the growth inhibition is 99% (active) in assay [3] (setting [7]); 98% (active) in assay [3] (setting [8]); 94% (active) in assay [3] (at 50.0 µM); 70% (active) in assay [4] (setting [7]); 99% (active) in assay [4] (setting [8]); 93% (active) in assay [4] (at 50.0 µM). The growth inhibition in assay [5] (setting [7]) is 100% (active); in assay [5] (setting [8]), 99% (active); in assay [5] (at 50.0 µM) it was 92.8% (active); in assay [6] (setting [7]) it was 37%; in assay [6] (setting [8]), 86% (active); in assay [6] (at 50.0 µM), 92.3% (active).
Take `O=[N+]([O-])/C=C/c1ccc(Cl)cc1[N+](=O)[O-]`: the growth inhibition was 97% (active) in assay [1] (setting [7]); 98% (active) in assay [1] (setting [8]); 99.2% (active) in assay [1] (at 50.0 µM); 98% (active) in assay [2] (setting [7]); 99% (active) in assay [2] (setting [8]); 99.6% (active) in assay [2] (at 50.0 µM). Also, the growth inhibition was 99% (active) in assay [3] (setting [7]); 99% (active) in assay [3] (setting [8]); 99.5% (active) in assay [3] (at 50.0 µM); 98% (active) in assay [4] (setting [7]); 97% (active) in assay [4] (setting [8]); 99.3% (active) in assay [4] (at 50.0 µM). The growth inhibition in assay [5] (setting [7]) was 99% (active); in assay [5] (setting [8]) it was 99% (active); in assay [5] (at 50.0 µM), 99.4% (active); in assay [6] (setting [7]), 96% (active); in assay [6] (setting [8]), 99% (active); in assay [6] (at 50.0 µM) it was 99.2% (active).
For `COc1cc(C(=O)[O][Hg][CH2]C2CC(O)CC([CH2][Hg][O]C(=O)c3cc(OC)c(OC)c(OC)c3)O2)cc(OC)c1OC` (stereo not given), the growth inhibition in assay [1] (setting [7]) is 97% (active); in assay [1] (setting [8]), 98% (active); in assay [1] (at 50.0 µM), 99.3% (active); in assay [2] (setting [7]), 98% (active); in assay [2] (setting [8]), 99% (active); in assay [2] (at 50.0 µM) it was 99.6% (active). Further, the growth inhibition in assay [3] (setting [7]) is 99% (active); in assay [3] (setting [8]) it was 99% (active); in assay [3] (at 50.0 µM), 99.6% (active); in assay [4] (setting [7]) it was 95% (active); in assay [4] (setting [8]), 96% (active); in assay [4] (at 50.0 µM) it was 98.5% (active). In addition, the growth inhibition in assay [5] (setting [7]) was 97% (active); in assay [5] (setting [8]) it was 99% (active); in assay [5] (at 50.0 µM), 99.1% (active); in assay [6] (setting [7]), 99% (active); in assay [6] (setting [8]), 99% (active); in assay [6] (at 50.0 µM), 98.7% (active).
`O=[N+]([O-])/C=C/c1ccc(Cl)cc1`: the growth inhibition was 79% (active) in assay [1] (setting [7]); 99% (active) in assay [1] (setting [8]); 99% (active) in assay [1] (at 50.0 µM); 59% in assay [2] (setting [7]); 100% (active) in assay [2] (setting [8]); 99.8% (active) in assay [2] (at 50.0 µM). The growth inhibition is 54% in assay [3] (setting [7]); 100% (active) in assay [3] (setting [8]); 99.5% (active) in assay [3] (at 50.0 µM); 19% in assay [4] (setting [7]); 99% (active) in assay [4] (setting [8]); 99% (active) in assay [4] (at 50.0 µM). Further, the growth inhibition in assay [5] (setting [7]) is 45%; in assay [5] (setting [8]), 99% (active); in assay [5] (at 50.0 µM) it was 99.5% (active); in assay [6] (setting [7]), 80% (active); in assay [6] (setting [8]), 99% (active); in assay [6] (at 50.0 µM), 99.5% (active).
In the case of `Oc1c(Cl)cc(Cl)c2ccccc12.[Cu+2]`, the growth inhibition in assay [1] (setting [7]) is -5%; in assay [1] (setting [8]), 91% (active); in assay [1] (at 50.0 µM), 99.3% (active); in assay [2] (setting [7]) it was -34%; in assay [2] (setting [8]), 77% (active); in assay [2] (at 50.0 µM), 99.1% (active). For the same compound, the growth inhibition in assay [3] (setting [7]) is -5%; in assay [3] (setting [8]), 91% (active); in assay [3] (at 50.0 µM) it was 99.2% (active); in assay [4] (setting [7]), -1%; in assay [4] (setting [8]), 32%; in assay [4] (at 50.0 µM), 98.7% (active). For the same compound, the growth inhibition is -2% in assay [5] (setting [7]); 93% (active) in assay [5] (setting [8]); 99.5% (active) in assay [5] (at 50.0 µM); 0% in assay [6] (setting [7]); 93% (active) in assay [6] (setting [8]); 99.2% (active) in assay [6] (at 50.0 µM).
